Compound activity from PubChem BioAssay.
NPSR antagonist: qHTS Assay for Antagonists of the Neuropeptide S Receptor: cAMP Signal Transduction; actives 1% (n = 220,000); CHO-NPSR cells, cAMP TR-FRET, antagonist mode; AID 1461, 2008; Potency, µM (titrated, usually from 38.3 µM), inactives show at the highest dose activity change, negative = inhibition, actives largely listed as inhibitors; note: potency is the fitted concentration of half-maximal effect; % is set by controls: 0 for no effect and ±100 for the full control effect; nearly all actives have a fitted effect of over 50% in size
PKM2 activator: qHTS Assay for Activators of Human Muscle isoform 2 Pyruvate Kinase; purified PKM2, Kinase-Glo ATP luminescence, activation; response scale: 0% is enzyme alone, no compound; AID 1631, 2009; actives 0.34% (n = 260,000); Potency, µM (top dose mostly 57.5 µM), for inactives: at the highest dose activation, most hits filed as activators; note: potency is the fitted concentration of half-maximal effect; % is set by controls: 0 for no effect and ±100 for the full control effect; nearly all actives have a fitted effect of over 55% in size
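ATP formation by purified human PK-M2, quantified via coupled luciferase luminescence after 1 h at room temperature with 0.1 mM ADP and 0.5 mM PEP final.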
IL-2 act: qHTS of IL-2 Activators | IL-2 activation reporter assay, cell-based qHTS; stimulated with anti-CD3/CD4/CD28 beads; in transgenic mouse T cells | activation, % (series mostly up to about 46 µM) | actives 0.065% (n = 360,000); in the data active = activation above about 50%; inconclusive = mostly about 30% to 49%; note: 0% is about no effect
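Using fluorescent plate cytometry, EGFP and DsRed are detected in transgenic mouse T cells stimulated 18 h at 37 degrees C with antibody-coated beads after 60 min compound pretreatment.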
ClpP mod: qHTS Assay for Activators of ClpP; ATP-dependent Clp protease proteolytic subunit (Bacillus subtilis (strain 168)), P80244; actives 1.9% (n = 340,000); purified B. subtilis ClpP, FRET peptide cleavage, 20 min; Potency, µM (titrated, usually from 57.5 µM), inactives show top-dose activity change, negative = active; AID 651965, 2013; active = well fitted falling curve with a large enough effect; inconclusive = small, poorly fitted or top-dose-only effect; inactive = no such curve, though single readings can be large or run the other way; note: potency is the fitted concentration of half-maximal effect; the source files actives as falling curves though it sought activators and does not explain the sign; nearly all actives have a fitted effect of over 65% in size
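Purified B. subtilis ClpP, 10 microg/mL final in Tris/HCl pH8 with KCl, BSA, glycerol and Tween-20, cleaved an Abz/nitrotyrosine-quenched decapeptide. Fluorescence (ex 320, em 430) was read at 0 and 20 min at room temperature. Delta was normalized to 5.8 microM ADEP and DMSO/no-enzyme controls.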
An asterisk follows results filed as active; ? = inconclusive; . = no result shown; ! = not confirmed by another sample; [ ] = another dose, or the depositor's remark. Sampled rows, rich in hits. Any-hit rate of the full collection: about 2%. Unless noted, calls come from the whole dose curve; as a rule, active = well fitted curve in the direction sought with a large enough effect; inconclusive = small, poorly fitted or top-dose-only effect, or another doubt; inactive = no such curve, though single readings can be large; an effect the other way counts as inactive or inconclusive.

SMILES	NPSR antagonist	PKM2 activator	IL-2 act	ClpP mod
CCOc1ccccc1C(=O)N(C)Cc1cc2cc(OC)ccc2[nH]c1=O	-6%[46.1 µM]	-2%	0	32µM*
O=C(O)CN(c1ccccn1)S(=O)(=O)c1ccccc1	4%[46.1 µM]	-11%	0	28µM*
CCOC(=O)CSc1nc(-c2ccc3c(c2)OCO3)ccc1C#N	-15%[46.1 µM]	0%	-1	25µM*
Cc1cc(C)c(C#N)c(N2CCN(c3ccccc3)CC2)n1	.	.	-2	-16%
COc1ccc(S(=O)(=O)N2CCN(Cc3ccc4c(c3)OCO4)CC2)cc1F	.	.	2	.
COc1ccc(-c2nc(C#N)c(NCCc3ccccc3)o2)cc1	-25%[46.1 µM]	-3%	-2	32µM*
Cc1nc(NCc2ccco2)c2oc3ccccc3c2n1	-15%[46.1 µM]	3%	1	14µM*
COc1ccc(-c2c(C)oc3c(CN4CCN(CCO)CC4)c(O)ccc3c2=O)cc1OC	-5%[46.1 µM]	4%	0	22µM*
Nn1cnc2c(c1=O)C1(CCCCC1)Cc1ccccc1-2	-23%	6%	4	-10%
O=c1cc(CN2CCOCC2)c2cc(Cl)c(O)cc2o1	.	1%[0.46 µM]	0	4%
O=C1c2ccccc2NC(c2ccccc2)N1Cc1ccco1 (stereo not drawn)	-21%[46.1 µM]	8%	-1	28µM*
COC(=O)c1ccc(C2SCC(=O)N2Cc2ccccc2)cc1 (stereo not drawn)	.	.	0	1%
COc1cccc(-c2oc3c(c2C(=O)OCCN(C)C)C(O)CCC3)c1 (stereo not drawn)	.	.	0	5%
Cn1c2c(c(=O)n3ncnc13)CCCC2	12%	1%	0	22µM*
CC(C)CC1NC(=O)N(CC(=O)NC2CCCc3ccccc32)C1=O (stereo not drawn)	8%	-1%	-2	28µM*
CC(C)(C)NC(=O)NC(=O)CSc1ccc(S(=O)(=O)N2CCOCC2)cn1	.	.	0	-5%
O=C(Nc1ccon1)c1cnc2sccn2c1=O	-1%[46.1 µM]	1%	-1	20µM*
CCn1nc(C(=O)Nc2ccc(S(=O)(=O)Nc3ncccn3)cc2)c2ccccc2c1=O	9%	.	-1	.
CCCc1nc2ccccc2c(C(=O)OCC(=O)Nc2ccc(S(=O)(=O)N3CCOCC3)cc2)c1CC	10µM*	-2%	-3	0%
COCCCNC(=O)CSC1=Nc2ccccc2C2=NC(CC(=O)NCc3ccccc3)C(=O)N12 (stereo not drawn)	-1%[46.1 µM]	1%	0	28µM*
O=c1[nH]c(NNC(=S)NCc2ccccc2)nc2c1C1(CCCCC1)Cc1ccccc1-2	?	-5%	1	16µM*
CCCCn1c(N)c(N(CCC(C)C)C(=O)CC2CCCCC2)c(=O)[nH]c1=O	.	.	1	2%
CCOc1ccccc1NC(=O)N1CCCc2ccccc21	.	1%	-3	1%
CCOC(=O)c1cc(-c2nnc(-c3ccc(Oc4ccccc4)cc3)o2)c(C)nc1C	-22%	0%	-4	3.2µM*
COc1ccc2ccccc2c1C1NC(=O)c2ccccc2N1 (stereo not drawn)	.	.	-5	14µM*
SMILES	NPSR antagonist	PKM2 activator	IL-2 act	ClpP mod
COc1cccc(NC(=O)CSc2ccc(-c3ccco3)nn2)c1	.	3.2µM*	-2	-6%
CCOc1ccc(NC(=O)CCN2CCN(S(=O)(=O)c3cc(Cl)ccc3OC)CC2)cc1	-10%[46.1 µM]	12%	2	28µM*
O=C1C(SCCO)=C(SCCO)C(=O)c2ccccc21	13µM*	.	1	2%
Cc1nc2ccccc2nc1CSc1nnc(N)s1	?	1%	2	1%
CCN(CC)CCNC(=O)c1cc2c(s1)-c1ccccc1SC2	.	.	0	?
COc1ccc(OC)c(CCNC(=O)c2cc3cccc4c3n2CC(C)S4)c1 (stereo not drawn)	.	.	.	32µM*
Cc1ccc(C(=O)NNC(=O)Cn2ccc(C(F)(F)F)n2)o1	.	.	1	25µM*
CCc1ccc(-c2nc3ccc(Br)cc3c(C(=O)O)c2C)s1	.	.	2	25µM*!
CCOC(=O)c1c(NC(=O)COC(=O)CCOc2ccccc2C)sc(C(=O)NC)c1C	.	.	0	20µM*
COc1ccc(CCC(=O)NNC(=O)Nc2cc(Cl)ccc2C)cc1	.	-1%	0	-3%
CCN(CC)S(=O)(=O)c1ccc(C(=O)NCCN2C(=O)S/C(=C\c3cccnc3)C2=O)cc1	-25%	24%	2	-3%
COc1ccc(-c2[nH]c(-c3cccc(OC)c3)nc2SCC(=O)NC2CCCC2)cc1	-20%	-3%	-4	25µM*!
Cc1nc2ccc(F)cc2cc1C(=O)NC(C)C	2%[46.1 µM]	0%	-1	0%
CCOC(=O)C(NC(C)=O)(Nc1cccc(F)c1)C(F)(F)F (stereo not drawn)	-17%[46.1 µM]	7%	0	-3%
C[C@H](CO)N1C[C@H](C)[C@@H](CN(C)CC2CCCCC2)Oc2ccc(NS(C)(=O)=O)cc2C1=O	.	.	0	-1%
Cn1c2ccccc2c2nnc(SCC(=O)Nc3cccc(C(=O)O)c3)nc21	.	.	1	0%
O=C(Cn1ccnc1)c1ccc(O)c(O)c1	.	.	3	1%
COc1ccc(NC(=O)CSc2nnc(-c3cccnc3)s2)cc1	.	12%	-2	-1%
Nc1c(S(=O)(=O)c2cccc(Cl)c2)c2nc3ccccc3nc2n1CCN1CCOCC1	?	2%	-1	32µM*
COCC(=O)Nc1cccc(-c2nc3cccnc3s2)c1	.	.	.	5%
CC(=O)Nc1ccc(NC2=C(Cl)C(=O)c3ccccc3C2=O)cc1	10µM*	-2%	-1	.
CCOC(=O)C1(Cc2ccccc2)CCN(Cc2cccn2-c2nccs2)CC1	20%	1%	-7	4.5µM*
CCCCOc1cccc(C(=O)NNC(=S)NC2CCCCC2)c1	-9%[46.1 µM]	0%	1	25µM*
Cc1noc(/C=C/N(C)C)c1S(=O)(=O)N1CCCC(C(=O)NCc2ccccc2Cl)C1 (stereo not drawn)	-26%[46.1 µM]	7%	-1	0%
Cc1nc(Nc2ncc(C(=O)Nc3c(C)cccc3Cl)s2)cc(N2CCN(CCO)CC2)n1	.	.	.	-18%
COc1ccc2c(C)cc(SCC(=O)Nc3c(C)n(C)n(-c4ccccc4)c3=O)nc2c1	1%[46.1 µM]	-4%	1	25µM*
CC(C)(C)c1cc(C(=O)NNc2cc(C(F)(F)F)ccc2Cl)n(Cc2ccccc2)n1	?	4%	-5	3.2µM*
O=C(NCCc1ccccc1)c1cccc2c(-c3ccc(F)c(F)c3)coc12	.	.	0	-16%
CCOc1ccc(N(Cc2cc3cc(OC)ccc3[nH]c2=O)S(C)(=O)=O)cc1	-22%[46.1 µM]	2%	-2	28µM*
